Test results taken from PubChem BioAssay (NCATS).
Records with an inconclusive call do not appear. A call without a number means that no potency is given here. Calls of active or inactive are those of the source. Calls follow the shape of the dose curve; as a rule, active = well fitted inhibition curve with a large enough effect; inconclusive = small, poorly fitted or top-dose-only effect; inactive = flat fitted curve, though single readings scatter.

The compounds below were run on MCC-26 (assay: qHTS assay to identify novel small-molecules to repurpose for Merkel cell carcinoma treatment (AID 1296009; also: nearly all actives have a fitted effect of over 60% in size)). Settings: MCC and control cell lines, CellTiter-Glo viability, 72 h; series mostly up to 46 µM.
From the text: MCC is a rare and aggressive neuroendocrine skin cancer with limited treatment options. Approximately 80% of MCCs have the Merkel cell polyomavirus (MCPyV) DNA integrated into the host genome (virus-positive: VP-MCC) and viral oncogenes drive oncogenesis. The remaining MCCs are virus-negative (VN-MCC) and are caused by UV mutagenesis. To identify novel treatments for VP-MCC and/or VN-MCC we screened three VP-MCC cell lines (WAGA, MKL-1, MKL-2), three VN-MCC cell lines (MCC-13, MCC-26, UISO), and four immortalized, non-transformed control cell lines (HaCaT, HEK293T, CRL7250, NIH-3T3) against ~2,400 compounds in the NCGC Pharmaceutical Collection (NPC) and ~1,900 compounds in the Mechanism Interrogation PlatE (MiPE). Using cell viability as a readout (CellTiter-Glo assay) we found both overlapping and distinct drugs that can be repurposed for the treatment of VP-MCC and VN-MCC.
A high-throughput screen was conducted in 1536-well white flat bottom plates (Corning) on a Kalypsys robotic system. Cell lines WAGA, MKL-1, MKL-2, MCC-13, MCC-26, UISO, HaCaT, HEK293T, CRL7250, and NIH-3T3 were screened against 2 small molecule annotated drug libraries NPC and MIPE in dose response (8 and 11 pt. respectively) measuring cell viability after 72 hours of incubation. […] A 1,536 pintool (Kalypsys) was used to transfer 23 nL of compound in DMSO to the 1,536-well assay plates. After 72 hr incubation at 37 degree celsius, 2.5 uL of CellTiter-Glo (Promega) was dispensed into each well using a BiorapTR. Plates were incubated at room temperature for 10 min, transferred to a ViewLux (PerkinElmer) and the luminescence was recorded using an exposure time of 2 seconds. Relative luminescence units (RLUs) were normalized to in-plate controls (no cells as a positive (cytotoxicity) control, DMSO as negative control) and the normalized data was processed using NCATS in-house software.
Potency is read from the fitted curve at half-maximal effect.

Row | SMILES | Potency | activity change, negative = cytotoxicity
1 | O=[N+]([O-])c1ccc(Nc2ccccc2-c2ccccc2)c2nonc12 | inactive | –
2 | COc1ccc(-c2cc(=O)c3c(O)cc(O[C@@H]4O[C@H](CO[C@@H]5O[C@@H](C)[C@H](O)[C@@H](O)[C@@H]5O)[C@@H](O)[C@H](O)[C@@H]4O)cc3o2)cc1O | inactive | –
3 | CC1CCN(c2cc(N3CCN(C)CC3)ccc2NC(=O)c2cc(C#N)c[nH]2)CC1 | inactive | –
4 | CCCCc1ccc(NS(=O)(=O)c2ccc(C)c(C(=O)N3CCN(c4cccc(C)c4C)CC3)c2)cc1 | inactive | –
5 | Cc1cc(OCCCS(C)(=O)=O)cc(C)c1-c1cccc(COc2ccc3c(c2)OC[C@H]3CC(=O)O)c1 | inactive | –
6 | CC[C@H](NC(=O)[C@H](C)NC)C(=O)N1C[C@@H](O)C[C@H]1Cc1c(-c2[nH]c3cc(F)ccc3c2C[C@H]2C[C@H](O)CN2C(=O)[C@H](CC)NC(=O)[C@H](C)NC)[nH]c2cc(F)ccc12 | inactive | –
7 | OC(c1cc(C(F)(F)F)nc2c(C(F)(F)F)cccc12)C1CCCCN1 (stereo not given) | inactive | –
8 | CC1(C)[C@H]2CC[C@]3(C)[C@@H](C(=O)C=C4[C@@H]5C[C@@](C)(C(=O)O)CC[C@]5(C)CC[C@]43C)[C@@]2(C)CC[C@@H]1O | inactive | –
9 | CC(C)[C@H](O)C(=O)N[C@@H](C)C(=O)N[C@@H]1C(=O)N(C)CCc2ccccc21 | inactive | –
10 | C[C@H](c1ccc(F)cc1CCCC(=O)O)N(c1cc(F)ccc1F)S(=O)(=O)c1ccc(Cl)cc1 | inactive | –
11 | C[C@@H](O)[C@H]1C(=O)N2C(C(=O)OCOC(=O)C(C)(C)C)=C(SC3CN(C4=NCCS4)C3)[C@H](C)[C@H]12 | inactive | –
12 | CO[C@H]1O[C@@H]2O[C@@]3(C)CC[C@@H]4[C@@H](C)CC[C@@H]([C@H]1C)[C@@]24OO3 | inactive | –
13 | N#CC1(c2cccc(C(=O)Nc3cc(Oc4ccc5nc(NC(=O)C6CC6)sc5n4)ccc3F)c2Cl)CC1 | 11.8 µM (active) | –
14 | Nc1ncnc2c1ncn2[C@@H]1O[C@H](CO)[C@@H](O)[C@@H]1O | inactive | –
15 | Nc1ncnc2c1c(-c1cccc(OCc3ccccc3)c1)cn2C1CC(CN2CCC2)C1 (stereo not given) | inactive | –
16 | CC(C)n1c(C=C[C@H](O)C[C@H](O)CC(=O)O)c(-c2ccc(F)cc2)c2ccccc21 | 20.9 µM (active) | –
17 | N[C@@H](CC(=O)N1CCn2c(nnc2C(F)(F)F)C1)Cc1cc(F)c(F)cc1F | inactive | –
18 | Clc1ccc(C2(c3ccc(-c4cn[nH]c4)cc3)CCNCC2)cc1 | inactive | –
19 | CO[C@H]1C=CO[C@@]2(C)Oc3c(C)c(O)c4c(O)c(c(C=NN5CCN(C)CC5)c(O)c4c3C2=O)NC(=O)C(C)=CC=C[C@H](C)[C@H](O)[C@@H](C)[C@@H](O)[C@@H](C)[C@H](OC(C)=O)[C@H]1C | – | -1.4% [at 9.22 µM] (inactive)
20 | C[C@@H]1CCO[C@H]2Cn3cc(C(=O)NCc4ccc(F)cc4F)c(=O)c(O)c3C(=O)N12 | inactive | –

Row | SMILES | Potency | activity change, negative = cytotoxicity
21 | Cc1nc2c([nH]1)CCN(C(=O)c1ccc(NC(=O)c3ccccc3-c3ccccc3)cc1)c1ccccc1-2 | inactive | –
22 | Fc1ccc(CNc2ncnc3ccc(F)cc23)cc1 | inactive | –
23 | O=C(c1ccc(F)c(F)c1Nc1ccc(I)cc1F)N1CC(O)([C@H]2CCCCN2)C1 | inactive | –
24 | CCCCCCCCCCCCCC(=O)N[C@H](CO)[C@H](O)c1ccc([N+](=O)[O-])cc1 | inactive | –
25 | CC(C)C[C@@H](N)[C@H](O)C(=O)N[C@H](C(=O)N[C@H](C(=O)N[C@@H](CC(=O)O)C(=O)O)C(C)C)C(C)C | inactive | –
26 | NC(N)=Nc1nc(CSCCC(N)=NS(N)(=O)=O)cs1 | inactive | –
27 | O=C(CCCN1CCN(c2ccc(F)cc2)CC1)NC1c2ccccc2CSc2ccccc21 (stereo not given) | inactive | –
28 | C=C[C@@H]1CN2CCC1C[C@@H]2C(O)c1ccnc2ccc(OC)cc12 (stereo not given in full) | inactive | –
29 | N#CC(c1ccnc(NCCc2cccnc2)n1)c1nc2ccccc2s1 (stereo not given) | inactive | –
30 | CN1C(=O)C[C@H](C(=O)N[C@@H](Cc2cnc[nH]2)C(=O)N2CCC[C@@H]2C(N)=O)NC1=O | inactive | –
31 | O=C(c1ccc(C(=O)N2CCC(N3CCCC3)CC2)c(Nc2ccccc2)c1)N1CCC(N2CCCC2)CC1 | inactive | –
32 | N#Cc1ccc(Oc2ccc3c(c2)COB3O)cc1 | inactive | –
33 | C[C@@H](O[C@H]1OCCN(Cc2n[nH]c(=O)[nH]2)[C@@H]1c1ccc(F)cc1)c1cc(C(F)(F)F)cc(C(F)(F)F)c1 | inactive | –
34 | Oc1cc(O)cc(C=Cc2ccc(O)c(O)c2)c1 | inactive | –
35 | COc1ccc2cc1Oc1ccc(cc1)C[C@H]1c3cc(c(OC)cc3CCN1C)Oc1c(OC)c(OC)cc3c1[C@H](C2)N(C)CC3 | inactive | –
36 | O=C(Nc1cccc(C(F)(F)F)c1)Nc1cc(S(=O)(=O)NC2CC2)ccc1-c1ccsc1 | inactive | –
37 | Cc1c(C(=O)Nc2ccc(N3C[C@@H](C)O[C@@H](C)C3)nc2)cccc1-c1ccc(OC(F)(F)F)cc1 | inactive | –
38 | N#Cc1c(N(CC(=O)O)CC(=O)O)sc(C(=O)O)c1CC(=O)O | inactive | –
39 | Cc1ccc2c(c1)C(=O)[C@]1(O)CCN(c3ccccc3)C1=N2 | inactive | –
40 | CNC(=O)c1cc(Oc2ccc(NC(=O)Nc3ccc(Cl)c(C(F)(F)F)c3)c(F)c2)ccn1 | inactive | –
